# IL-1B inflam inh: qHTS for Inhibitors of Inflammasome Signaling: IL-1-beta AlphaLISA Primary Screen | THP-1 LPS/ATP IL-1B secretion, AlphaLISA, 16 h; hits give low values | activity change, % at 57.5 µM | AID 743279, 2014 | actives 4.7% (n = 360,000); in the data active = activity change below about -50%; inconclusive = mostly about -30% to -49%
#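 Secreted IL-1B measured by AlphaLISA bead assay after 16 h compound exposure of THP-1 cells; compounds (final up to 57.5 uM) added 1 h before LPS (250 ng/mL) and ATP (1.25 mM) stimulation; lower signal means less secretion.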
# TDP1 cell noCPT: qHTS for Inhibitors of human tyrosyl-DNA phosphodiesterase 1 (TDP1): qHTS in cells in absence of CPT; actives 15% (n = 420,000); Potency, µM (titrated, usually from 46.2 µM), most hits filed as inhibitors; DT40 Tdp1-/- hTDP1 cells, no CPT, ATP luminescence, 48 h; AID 686978, 2013; note: nearly all actives have a fitted effect of over 55% in size
#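 DT40 Tdp1-/-;hTDP1 cells, no CPT (DMSO vehicle only), 400 cells/well; compounds pin-transferred; ≥48 hr, 37 °C; CellTiter-Glo 30 min RT dark, luminescence read.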
# DT40 TDP1 CPT: qHTS for Inhibitors of human tyrosyl-DNA phosphodiesterase 1 (TDP1): qHTS in cells in presence of CPT. chicken DT40 Tdp1-/-;hTDP1 cells + 20 nM CPT, ATP luminescence, 48 h. Potency, µM (series often up to 46.2 µM), hits mostly inhibitors. actives 12% (n = 420,000). AID 686979, 2013; note: nearly all actives have a fitted effect of over 55% in size
#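 Cell growth measured by CellTiter-Glo luminescence after a minimum 48 h, 37 C compound exposure with 20 nM CPT in Tdp1-knockout DT40 cells stably expressing hTDP1, seeded 400/well; qHTS titration format.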
# TDP1 block: qHTS Assay for Inhibitors of Tyrosyl-DNA Phosphodiesterase (TDP1); Potency, µM (series often up to 130 µM), actives largely listed as inhibitors; recombinant TDP1, AlphaScreen DNA substrate cleavage; AID 485290, 2010; actives 0.28% (n = 350,000); Tyrosyl-DNA phosphodiesterase 1 (Homo sapiens), Q9NUW8; note: nearly all actives have a fitted effect of over 40% in size
#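 Compounds were preincubated with Tdp1 (1 nM final) for 15 min at room temperature before substrate (15 nM final) started a 5 min reaction; beads (10 ug/ml final) were then added for 10 min before AlphaScreen detection.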
# CtBP-E1A blk: qHTS Assay for Inhibitors of the CtBP/E1A Interaction; CtBP / adenovirus E1A interaction (AlphaScreen); AlphaScreen GST-E1A/His-CtBP binding, 1536-well; hits give low values; activity change, % (concentration not given with the values); actives 0.49% (n = 340,000); AID 651724, 2012; in the data active = activity change below about -65%; inconclusive = mostly about -30% to -63%
#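 GST-E1A and His-tagged CtBP (125 nM each as 5X stock) were preincubated with pin-transferred compound for 2 h at 37 °C in the dark, then glutathione donor and nickel acceptor beads were added for 1 h before AlphaScreen reading.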
# Six1-Eya2 blk: qHTS Assay for Inhibitors of the Six1/Eya2 Interaction. Homeobox protein SIX1 (Homo sapiens) + Protein phosphatase EYA2 (Homo sapiens), …. AlphaScreen GST-Six1/His-Eya2 binding, biochemical; hits give low values. activity change, % (test concentration not listed). actives 0.56% (n = 360,000); in the data active = activity change below about -65%; inconclusive = mostly about -30% to -63%
# Target sequence (O00167 whole entry, looked up): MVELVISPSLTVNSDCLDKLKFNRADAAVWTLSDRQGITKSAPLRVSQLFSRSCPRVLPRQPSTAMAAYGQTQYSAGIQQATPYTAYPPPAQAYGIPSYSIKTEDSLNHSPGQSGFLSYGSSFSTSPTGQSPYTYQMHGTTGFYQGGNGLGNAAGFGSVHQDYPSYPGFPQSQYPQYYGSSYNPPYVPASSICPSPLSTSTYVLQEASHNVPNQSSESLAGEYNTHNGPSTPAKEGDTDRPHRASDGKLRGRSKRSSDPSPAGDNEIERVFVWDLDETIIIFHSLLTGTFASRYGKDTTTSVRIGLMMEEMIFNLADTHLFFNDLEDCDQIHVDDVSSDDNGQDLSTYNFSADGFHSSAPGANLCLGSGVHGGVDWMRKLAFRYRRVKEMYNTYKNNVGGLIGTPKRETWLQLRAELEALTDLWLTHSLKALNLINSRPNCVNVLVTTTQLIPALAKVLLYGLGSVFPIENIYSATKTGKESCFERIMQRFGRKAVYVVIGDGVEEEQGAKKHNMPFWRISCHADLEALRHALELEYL
# Target sequence (Q15475 whole entry, looked up): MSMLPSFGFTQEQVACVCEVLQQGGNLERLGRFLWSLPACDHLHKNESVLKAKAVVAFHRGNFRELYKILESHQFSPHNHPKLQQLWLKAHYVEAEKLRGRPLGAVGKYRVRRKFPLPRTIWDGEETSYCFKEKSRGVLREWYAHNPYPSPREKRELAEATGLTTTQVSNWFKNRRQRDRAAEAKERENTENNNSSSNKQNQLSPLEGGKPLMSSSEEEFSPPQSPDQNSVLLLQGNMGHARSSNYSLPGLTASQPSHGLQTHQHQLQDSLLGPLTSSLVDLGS
#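 Homogeneous AlphaScreen proximity assay pairing GST-Six1 with His-tagged Eya2 (added as 5X mix: 250 nM and 500 nM) in 50 mM Tris pH 8.0, 300 mM NaCl, 1 mM TCEP. Glutathione donor and nickel acceptor beads; 1 h, 37 °C, dark.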
# Numbers stand for hits; i = inactive; ? = inconclusive; nt = no result given; [ ] = remark or other dose. Hits are enriched below; roughly 18% of the tested compounds scored in any of these assays. Unless noted, calls come from the whole dose curve; as a rule, active = well fitted curve in the direction sought with a large enough effect; inconclusive = small, poorly fitted or top-dose-only effect, or another doubt; inactive = no such curve, though single readings can be large; an effect the other way counts as inactive or inconclusive.
SMILES,IL-1B inflam inh,TDP1 cell noCPT,DT40 TDP1 CPT,TDP1 block,CtBP-E1A blk,Six1-Eya2 blk
CCc1ccc(C2=NN(C(=O)OC)C(O)(C(F)(F)F)C2)cc1 (stereo not drawn),i,i,i,i,i,i
COc1ccc(CN(CCC(c2ccccc2)C2CCOC(C)(C)C2)C(C)=O)cc1 (stereo not drawn),?,18µM,?,i,i,i
CC1CCC(NC(=O)CCNS(=O)(=O)c2ccccc2)CC1 (stereo not drawn),i,i,i,i,i,i
Cc1ccccc1OCC(=O)Nc1ccc(N2CCOCC2)cc1N1CCOCC1,i,?,?,i,i,i
O=C(c1ccncc1)N1CCc2ccccc2C1,i,i,i,i,i,i
CCOc1ccccc1NC(=O)Cn1nc(N2CCN(c3ccccc3)CC2)ccc1=O,nt,18.4µM,?,i,nt,nt
COc1nc(-c2ccccc2)nnc1-c1ccccc1,i,i,i,i,i,i
Cc1cc(C)cc(NC(=O)Nc2cccs2)c1,nt,?,?,i,nt,nt
CCOC(=O)NCc1ccc2[nH]c(C)cc2c1,i,i,i,nt,i,i
O=C(NC(c1ccc(Cl)cc1)c1ccsc1)C1CCN(Cc2cccc(C(F)(F)F)c2)CC1 (stereo not drawn),-70.1,4.11µM,4.11µM,nt,i,i
COc1ccc(-c2csc(Nc3ccc(S(=O)(=O)Nc4cc(C)on4)cc3)n2)cc1C,i,?,i,i,nt,i
O=c1cc(N2CCN(c3ccccc3)CC2)[nH]c(=O)n1C1CCCCC1,i,i,i,i,i,i
COCCNc1nc(-c2ccccc2CN(C)C)nc2ccccc12,nt,12µM,?,i,nt,nt
COc1cccc(/C=N/Nc2ncnc3scc(-c4ccccc4)c23)c1OC,-67,18µM,?,i,i,i
COc1ccc(CCNc2nc3cc(OC)c(OC)cc3c3nc(-c4cccnc4)nn23)cc1OC,nt,i,i,i,nt,nt
O=C(NNC(=S)Nc1cccc(C(F)(F)F)c1)c1ccccc1Cl,?,18µM,?,i,i,i
Cc1ccccc1CNC(=O)Cn1nc(C)c2nn(-c3ccc(Cl)cc3)c(C)c2c1=O,nt,?,?,i,nt,nt
O=C(CCCl)Nc1nc2c(s1)CCc1ccccc1-2,-97.6,5.8µM,13µM,nt,i,i
Cc1ccc(N2C(=O)N(CC(=O)Nc3cccc(Cl)c3)C(=O)C2C)cc1 (stereo not drawn),-60.6,?,?,i,i,i
Cc1ccc(C)c(S(=O)(=O)N2CCN(c3nc(CN4CCOCC4)nc4sc(C)c(C)c34)CC2)c1,i,18.4µM,?,i,i,i
Fc1ccc(CN2CCN3CCCC3C2C2CCCCC2)cc1F (stereo not drawn),i,18µM,23µM,i,i,i
CCOCCCn1c(=N)c(C(=O)NC2CCCC2)cc2c(=O)n3cccc(C)c3nc21,nt,21µM,?,nt,nt,nt
O=C(NC1CCCCC1)C(c1ccc(C(F)(F)F)cc1)n1c(=O)c(-c2cc3ccccc3[nH]2)nc2ccccc21 (stereo not drawn),i,?,15µM,nt,i,i
CCSc1nnc(-c2cc(Br)ccc2NC(C)=O)c(=O)[nH]1,i,i,i,nt,i,i
CCCOC(=O)c1ccc(NC(=O)CCOc2ccccc2)cc1,i,?,i,i,i,i
SMILES,IL-1B inflam inh,TDP1 cell noCPT,DT40 TDP1 CPT,TDP1 block,CtBP-E1A blk,Six1-Eya2 blk
CN(C(=O)CSc1nnn(C)n1)c1ccccc1,?,i,i,i,i,i
C=CCSC1=C(C#N)C(c2ccccc2Cl)C(C(=O)c2cccs2)C(O)(C(F)(F)F)N1 (stereo not drawn),i,16.4µM,?,i,i,i
O=C(Nc1ccc(NC(=O)C2CCCCC2)nc1)c1ccccn1,i,i,i,i,i,i
Cc1cc(NC(=O)c2ccc3c(c2)OCCO3)ccc1NC(=O)c1ccco1,?,?,?,i,i,i
CCOC(=O)C1=C(CS(=O)(=O)c2cccc(C(F)(F)F)c2)NC(=O)NC1c1cccc(OC)c1 (stereo not drawn),nt,?,?,i,nt,nt
Oc1ccccc1C1Nc2cccc3cccc(c23)N1,i,?,?,i,i,i
COc1ccc(CNS(=O)(=O)NCc2ccccc2)cc1,i,i,i,i,i,i
COc1ccc(NC(=O)c2cnn(-c3ccc(C)cc3)c2-n2cccc2)cc1Cl,nt,?,i,i,nt,nt
Cc1ccc(NC(=O)COc2ccccc2C#N)cc1S(=O)(=O)N1CCCCCC1,i,?,?,i,i,i
COc1cc(C(O)c2nc(-c3ccc4ccccc4c3)cs2)ccc1F (stereo not drawn),i,21µM,23µM,nt,i,i
CSc1ccccc1OCc1cc(C(=O)NCC(C)Oc2cccnc2)no1 (stereo not drawn),i,16.4µM,?,nt,i,i
COc1ccccc1Nc1cc(C)nc2c(C)ccc([N+](=O)[O-])c12,i,i,i,i,i,?
CCN1CCN(Cc2ccc(NC(=O)c3ccc(C)c(NC(=O)c4nccn4C)c3)cc2C(F)(F)F)CC1,-58,i,i,i,i,i
COc1cccc(-n2c(O)c(C=NCc3ccccn3)c3ccccc3c2=O)c1,i,i,i,nt,i,i
COc1cc(/C=C/C(=O)Nc2cccc(S(=O)(=O)NC3=NCCCCC3)c2)ccc1OCC#N,-56,26µM,?,nt,i,i
Cc1nc(N2CCN(C)CC2)c2sc(=S)n(C)c2n1,i,i,i,i,i,i
c1ccc(N2CCN(Cc3cccn3-c3nnc(N4CCN(C5CCCCC5)CC4)s3)CC2)cc1,nt,i,i,i,nt,nt
CCN1CCN(c2ccc(S(=O)(=O)N3CCCCC3)cc2NC(=O)/C=C/c2ccc(OC)c(OC)c2)CC1,i,?,?,nt,i,i
COc1ccc(CCNC(=O)COc2ccc(N(C)S(=O)(=O)c3ccc(C)cc3)cc2)cc1,i,?,?,i,i,i
COc1ccccc1N1CCN(C(=O)C2CCN(S(=O)(=O)c3ccc4c(c3)CC(C)N4C(=O)C3CC3)CC2)CC1 (stereo not drawn),-53,?,?,i,i,i
CCOC(=O)Cc1csc(NC(=O)CSc2nnc(C)n2C)n1,i,i,i,i,i,i
Nc1ncnc2c1ncn2[C@@H]1O[C@H](CO)C[C@H]1O,i,7.31µM,8.2µM,nt,i,i
